Where “and” joins values, the source holds several entries; their conditions need not be identical. Equal values may be shown once. Records with an inconclusive call do not appear. Unmarked numbers belong to inactive results. Calls of active or inactive are those of the source. Calls follow the shape of the dose curve; as a rule, active = well fitted curve in the direction sought with a large enough effect; inconclusive = small, poorly fitted or top-dose-only effect, or another doubt; inactive = no such curve, though single readings can be large; an effect the other way counts as inactive or inconclusive.

These results are taken from PubChem BioAssay (NCATS).

The target of experiment [1] is Rap guanine nucleotide exchange factor 3 (Homo sapiens) (UniProt O95398). Kind of experiment: Confirmatory qHTS for agonist of cAMP-regulated guanine nucleotide exchange factor 3 (EPAC1) (AID 1645881).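 Also: EPAC1 catalysed release of BODIPY-GDP from Rap1B seen as fluorescence loss; 100% = effect of cAMP agonist control; nearly all actives have a fitted effect of over 75% in size.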 On the technique in general: In qHTS, concentration-response curves come from the screen itself.
For experiment [2], the target named is Rap guanine nucleotide exchange factor 4 (Homo sapiens) (UniProt Q8WZA2). As to the kind of experiment: Confirmatory qHTS for agonist of cAMP-regulated guanine nucleotide exchange factor 4 (EPAC2) (AID 1645884).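 Also: nucleotide exchange releases bodipy-GDP from Rap1 and this lowers its fluorescence; % is scaled to controls: 0 for no effect and ±100 for the full control effect; nearly all actives have a fitted effect of over 65% in size.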
Experiment [3] shares this target. As to the kind of experiment: Confirmatory qHTS for antagonist of cAMP-regulated guanine nucleotide exchange factor 4 (EPAC2) (AID 1645885). Also: nearly all actives have a fitted effect of over 25% in size. Also: potency is read from the fitted curve at half-maximal effect. As to activity change, negative = inhibition: % is scaled to controls: 0 for no effect and ±100 for the full control effect.
Experiment [4] has as its target Rap guanine nucleotide exchange factor 3 (Homo sapiens) (UniProt O95398). As to the kind of experiment: Counterscreen qHTS for antagonist of cAMP-regulated guanine nucleotide exchange factor 3 (EPAC1) (AID 1645888).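 Also: fluorescence loss as bound BODIPY-GDP is released from Rap1B; % of control where 0% means no effect.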 The essentials: (§1)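 Measured: fluorescence of BODIPY-GDP bound to Rap1B, which falls as exchange proceeds. Conditions include 50 uM competing GDP, 5 and 30 min reads, and a later cAMP challenge for antagonist detection.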
(In general: A counterscreen serves to expose hits that act by an unwanted route or on another target.)

For experiment [5] the target is unchanged. Kind of experiment: Counterscreen qHTS for agonist of cAMP-regulated guanine nucleotide exchange factor 3 (EPAC1) (AID 1645889). Also: nearly all actives have a fitted effect of over 40% in size. Also: potency is read from the fitted curve at half-maximal effect. As to activation: % of control where 0% means no effect. The essentials: as §1

Sequence of Rap guanine nucleotide exchange factor 3 (Homo sapiens) (O95398 whole entry, looked up): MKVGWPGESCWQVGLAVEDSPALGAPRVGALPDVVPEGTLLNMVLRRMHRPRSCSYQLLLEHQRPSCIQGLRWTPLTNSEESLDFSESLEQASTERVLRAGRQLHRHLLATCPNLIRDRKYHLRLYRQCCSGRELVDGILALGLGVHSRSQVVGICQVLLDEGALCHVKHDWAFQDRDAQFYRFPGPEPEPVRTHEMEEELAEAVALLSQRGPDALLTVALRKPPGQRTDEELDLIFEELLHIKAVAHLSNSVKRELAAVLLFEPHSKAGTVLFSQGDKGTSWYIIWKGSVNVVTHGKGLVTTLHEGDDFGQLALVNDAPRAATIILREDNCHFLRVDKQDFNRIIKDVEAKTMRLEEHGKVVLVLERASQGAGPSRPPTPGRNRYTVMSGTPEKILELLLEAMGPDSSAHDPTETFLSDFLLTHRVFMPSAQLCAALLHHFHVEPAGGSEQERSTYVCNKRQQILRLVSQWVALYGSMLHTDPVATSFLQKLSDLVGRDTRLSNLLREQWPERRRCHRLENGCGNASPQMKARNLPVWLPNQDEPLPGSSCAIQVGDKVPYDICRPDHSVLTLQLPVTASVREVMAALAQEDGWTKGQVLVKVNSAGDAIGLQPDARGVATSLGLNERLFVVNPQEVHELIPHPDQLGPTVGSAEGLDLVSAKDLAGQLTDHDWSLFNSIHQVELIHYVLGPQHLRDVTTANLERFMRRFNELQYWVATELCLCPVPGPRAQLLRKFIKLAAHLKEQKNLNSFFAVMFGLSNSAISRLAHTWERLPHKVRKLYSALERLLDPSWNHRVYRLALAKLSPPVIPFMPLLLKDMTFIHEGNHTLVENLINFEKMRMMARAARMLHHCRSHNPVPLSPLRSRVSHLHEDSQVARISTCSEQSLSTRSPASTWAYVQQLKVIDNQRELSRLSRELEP
Sequence of Rap guanine nucleotide exchange factor 4 (Homo sapiens) (Q8WZA2 whole entry, looked up): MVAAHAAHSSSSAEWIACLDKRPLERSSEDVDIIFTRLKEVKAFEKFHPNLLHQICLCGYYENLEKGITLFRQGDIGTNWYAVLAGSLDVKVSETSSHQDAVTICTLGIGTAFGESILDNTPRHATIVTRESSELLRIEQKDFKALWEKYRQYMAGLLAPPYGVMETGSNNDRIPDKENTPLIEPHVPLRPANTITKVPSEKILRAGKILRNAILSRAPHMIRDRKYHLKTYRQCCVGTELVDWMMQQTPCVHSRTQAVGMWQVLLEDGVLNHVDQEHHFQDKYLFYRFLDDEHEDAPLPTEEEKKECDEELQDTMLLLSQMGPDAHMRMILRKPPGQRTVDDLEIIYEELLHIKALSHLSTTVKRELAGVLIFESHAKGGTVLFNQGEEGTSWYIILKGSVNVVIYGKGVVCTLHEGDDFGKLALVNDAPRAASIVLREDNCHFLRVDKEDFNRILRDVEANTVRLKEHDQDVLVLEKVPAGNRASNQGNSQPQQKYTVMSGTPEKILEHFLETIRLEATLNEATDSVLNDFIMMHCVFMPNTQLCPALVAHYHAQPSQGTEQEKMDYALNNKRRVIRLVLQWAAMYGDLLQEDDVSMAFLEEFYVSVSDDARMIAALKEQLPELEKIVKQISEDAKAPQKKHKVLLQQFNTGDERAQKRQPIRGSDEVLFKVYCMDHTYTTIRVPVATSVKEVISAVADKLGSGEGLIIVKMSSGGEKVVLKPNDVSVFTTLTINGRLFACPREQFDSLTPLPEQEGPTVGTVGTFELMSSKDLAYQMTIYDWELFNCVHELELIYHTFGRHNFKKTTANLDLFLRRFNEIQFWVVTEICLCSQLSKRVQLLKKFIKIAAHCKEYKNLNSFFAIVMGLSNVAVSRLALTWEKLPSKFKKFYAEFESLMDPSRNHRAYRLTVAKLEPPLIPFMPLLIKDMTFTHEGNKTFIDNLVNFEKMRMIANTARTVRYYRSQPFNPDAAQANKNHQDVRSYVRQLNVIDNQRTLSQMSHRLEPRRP

`Cc1ccc2nc(-c3ccc(NC(=O)CSc4nccc(=O)[nH]4)cc3)sc2c1`: the Potency result in experiment [1], in experiment [2], in experiment [3], in experiment [4] and in experiment [5] was “inactive” each time.

On to `O=[N+]([O-])c1cc2c(cc1CN1CCN(CCOCCO)CC1)OCO2`, for which the Potency result in experiment [1], in experiment [2], in experiment [3], in experiment [4] and in experiment [5] was “inactive” in each case.

As to `Clc1ccc(CON/C=N/c2ncnc3sccc23)cc1`, the Potency entry in experiment [1] and in experiment [3] was “inactive” in each case. Besides, the activation is 8% [at 17.1 µM, percent relative to cAMP agonist control] in experiment [2] and 11.3% [at 30.8 µM] in experiment [5]. Further, the activity change, negative = inhibition in experiment [4] was -10% [at 30.8 µM].

As for `Oc1ccc(NCc2ccc(OCc3ccccc3)cc2)cc1`, the Potency result in experiment [1], in experiment [2], in experiment [3] and in experiment [4] was “inactive” in each case. In experiment [5], the activation was 16.4% [at 30.8 µM].

Turning to `N#C/C(=C\c1ccc(OCc2ccc(C(=O)O)cc2)cc1)C(=O)N1CCOCC1`, the Potency result in experiment [1], in experiment [2], in experiment [4] and in experiment [5] was “inactive” throughout. For the same compound, the Potency in experiment [3] was 21.3 µM (active).

Take `CCCCN(C(=O)Cn1ncc(Cl)c(Cl)c1=O)c1c(N)n(CC(C)C)c(=O)[nH]c1=O`: the Potency result in experiment [1] and in experiment [3] was “inactive” each time. The activation in experiment [2] was 3.26% [at 17.1 µM, percent relative to cAMP agonist control]; in experiment [5] it was 16.5% [at 30.8 µM]. For the same compound, the activity change, negative = inhibition in experiment [4] is -8.9% [at 30.8 µM].

Regarding `N#CCC(=O)Nc1ccc(C(=O)OCC(=O)Nc2ccc3ccccc3c2)cc1`, the Potency entry in experiment [1], in experiment [2], in experiment [3], in experiment [4] and in experiment [5] was “inactive” each time.

For `O=C(Cc1ccc(Cl)cc1)Nc1cccc(C(=O)Nc2ccccc2C(=O)O)c1`, the Potency result in experiment [1] and in experiment [3] was “inactive” in each case. Further, the activation in experiment [2] was 8.25% [at 17.1 µM, percent relative to cAMP agonist control]; in experiment [5], 2.92% [at 30.8 µM]. For the same compound, in experiment [4], the activity change, negative = inhibition was -15.6% [at 30.8 µM].

As to `CCCCNC(=O)COC(=O)c1c2c(nc3ccccc13)CCC2`, the Potency result in experiment [1], in experiment [2], in experiment [3], in experiment [4] and in experiment [5] was “inactive” throughout.

For `CCCCOc1c(Br)cc(/C=N/O)cc1OCC`, the Potency entry in experiment [1] and in experiment [3] was “inactive” throughout. The activation is 6.54% [at 17.1 µM, percent relative to cAMP agonist control] in experiment [2] and 5.43% [at 30.8 µM] in experiment [5]. The activity change, negative = inhibition in experiment [4] is -12% [at 30.8 µM].

Regarding `CCOC(=O)c1c(C)oc2nc(C)nc(N(CC(C)C)CC(C)C)c12`, the Potency entry in experiment [1], in experiment [2], in experiment [3], in experiment [4] and in experiment [5] was “inactive” each time.

As to `CC(C)C[C@H]1CNC(=O)C(=O)N1C[C@@H]1CCCN1C[C@H](Cc1ccc(O)cc1)N1C[C@H](Cc2ccccc2)N(CC2CCCCC2)C(=O)C1=O`, the Potency result in experiment [1], in experiment [2], in experiment [4] and in experiment [5] was “inactive” in each case. Moreover, in experiment [3], the Potency was 47.8 µM (active).

As for `COc1ccc(NC(=O)CSc2nc3sc4c(c3c(=O)n2-c2ccc(OC)cc2)CCN(C)C4)cc1`, the Potency entry in experiment [1] and in experiment [3] was “inactive” throughout. In addition, the activation in experiment [2] was -8.15% [at 17.1 µM, percent relative to cAMP agonist control]; in experiment [5], 31.5% [at 30.8 µM]. Moreover, the activity change, negative = inhibition in experiment [4] is -8.97% [at 30.8 µM].

As to `CCOC(=O)C1CCc2c(ccc3ccccc23)N1CCC#N` (stereo not given), the Potency entry in experiment [1] and in experiment [3] was “inactive” throughout. The activation in experiment [2] is 0.813% [at 17.1 µM, percent relative to cAMP agonist control]; in experiment [5], 2.64% [at 30.8 µM]. The activity change, negative = inhibition in experiment [4] is -15.2% [at 30.8 µM].

Consider `CCOc1cccc(CNc2ccc(O)cc2)c1OCc1ccccc1Cl`, for which the Potency result in experiment [1], in experiment [2], in experiment [3] and in experiment [4] was “inactive” each time. Besides, in experiment [5], the Potency was 44.7 nM (active) and 79.4 µM (active).

With `CCOc1ccc(S(=O)(=O)Nc2cc(NS(=O)(=O)c3ccc(OCC)cc3)cc(C(=O)O)c2)cc1`, the Potency result in experiment [1], in experiment [2], in experiment [3], in experiment [4] and in experiment [5] was “inactive” throughout.

For the compound `CC(C)(C)NC(=O)NC(=O)CN1CCN(S(=O)(=O)c2ccc3c(c2)CCCC3)CC1`, the Potency entry in experiment [1] and in experiment [3] was “inactive” each time. For the same compound, the activation was -5.51% [at 17.1 µM, percent relative to cAMP agonist control] in experiment [2] and 6.75% [at 30.8 µM] in experiment [5]. Further, in experiment [4], the activity change, negative = inhibition was -44% [at 30.8 µM].

As to `Fc1ccc(-c2nc3ccc(Br)cn3c2Cc2cccc(F)c2)cc1`, the Potency result in experiment [1], in experiment [2], in experiment [3], in experiment [4] and in experiment [5] was “inactive” throughout.

In the case of `C=CCN1C(=O)/C(=C/c2ccc(OC(C)=O)c(OCC)c2[N+](=O)[O-])SC1=S`, the Potency result in experiment [1] and in experiment [3] was “inactive” in each case. Also, the activation is 0% [at 17.1 µM, percent relative to cAMP agonist control] in experiment [2] and 52.7% [at 30.8 µM] in experiment [5]. Moreover, in experiment [4], the activity change, negative = inhibition is 12.5% [at 30.8 µM].
